This passage reports inhibition results from PubChem BioAssay AID2315 (National Center for Advancing Translational Sciences (NCATS), 2010).

The structures appear in SMILES notation. Screen size: about 290,000 compounds; about 27,000 (9.3%) were called active. Rule as the data show it: active = inhibition mostly above about 28% (no sharp cut-off); inactive = mostly below about 43%. The entries come from a sample that favours actives as a whole.

By inhibition is commonly meant the relative decrease from the control value, in per cent.

A short description of this test: A qHTS for Small Molecule Inhibitors of Shiga Toxin. Also: 0% is about no effect. Conditions: Vero cells, Shiga toxin protein synthesis inhibition reporter; at 38.7 µM, active compounds read high. Background: Quantitative high-throughput screening tests each substance at several concentrations.
Take `Cc1ccc(Nc2c(F)c(F)c(F)c(F)c2C(=O)O)c(C)c1`: the inhibition was -5.02% (inactive).

`CSc1ccccc1-c1nnc(-c2ccc(Cl)cc2)o1`: the inhibition was 0% (active).

`COc1ccc(OC)c(C(=O)c2coc3ccc(OC)cc23)c1`: the inhibition was -7.11% (inactive).

As to `COc1ccc(C23NCCN2C(=O)c2ccccc23)cc1` (stereo unspecified), the inhibition was -8.39% (inactive).

As to `O=S(=O)(NC1CCCCC1N1CCN(c2ccccc2F)CC1)c1ccccc1` (stereo unspecified), the inhibition was -13.8% (inactive).

In the case of `NC(=O)COc1ccc(C23CC4CC(CC(C4)C2)C3)cc1`, the inhibition is 58.8% (active).

`CCC1Oc2ccccc2N(CC(=O)NCCCN2CCN(CC)CC2)C1=O` (stereo unspecified): the inhibition is -4.33% (inactive).

On to `C/C(=N/OC(=O)c1ccc(Br)cc1)c1ccc(C)cc1`, for which the inhibition is 6.54% (inactive).

On to `COc1ccc(CCNC(=O)CS(=O)(=O)Cc2nc(-c3ccc(C)cc3)oc2C)cc1OC`, for which the inhibition was 3.34% (inactive).

Regarding `C=CCOC(=O)C(=C)C`, the inhibition is -5.85% (inactive).

Regarding `Cc1cccc(C)c1NC(=O)CN1C(=O)C(C)Oc2ccccc21` (stereo unspecified), the inhibition is -3.24% (inactive).

Consider `Cn1c(=NC(=O)C2CC2)sc2cc(F)cc(F)c21`, for which the inhibition was -1.62% (inactive).

For `Cc1cccc(NC(=S)Nc2ccc(Cl)c(Cl)c2)c1`, the inhibition was 17% (inactive).

Consider `COc1ccc(NC(=O)C2CCC(CNS(=O)(=O)c3csc(C(N)=O)c3)CC2)cc1OC` (stereo unspecified), for which the inhibition was -12.8% (inactive).

For the molecule `COC(=O)c1ccc(S(=O)(=O)N2CCc3ccccc3C2)cc1`, the inhibition was -1.69% (inactive).

For `OCCn1c(-c2ccccc2)csc1=Nc1ccccc1`, the inhibition is 29.8% (active).

Turning to `CCC(Oc1ccccc1C)C(=O)Nc1ccc(S(=O)(=O)Nc2cc(C)on2)cc1` (stereo unspecified), the inhibition is -4.41% (inactive).

Regarding `CCC(C)Sc1nnc(-c2c[nH]c3ccccc23)n1CCOC` (stereo unspecified), the inhibition was 11.2% (inactive).

On to `Cc1cccc(NC(=O)CSCC(=O)Nc2nnc(C3CC3)s2)c1`, for which the inhibition was 14.9% (inactive).

For `O=C(CSc1nnc(Nc2ccccc2)s1)Nc1cccnc1Cl`, the inhibition is -14.8% (inactive).

In the case of `O=c1oc2ccccc2c(CNc2ccccc2)c1[N+](=O)[O-]`, the inhibition is 11.8% (inactive).

As to `CCOC(=O)c1cc2n(c1N)-c1ccccc1C2=O`, the inhibition is 72.9% (active).

Take `O=c1c2c(nc3cc(-c4cccc(Cl)c4)[nH]n13)CCCC2`: the inhibition is 59.1% (active).

Regarding `Cc1cccc(OCC(=O)Nc2ccc(NC(=O)c3ccco3)c(C)c2)c1`, the inhibition was -4.8% (inactive).

As to `O=C(O)CC(c1ccccc1F)N1Cc2ccccc2C1=O` (stereo unspecified), the inhibition was -12% (inactive).

With `O=C(Nc1nnc(SCc2c(Cl)cccc2Cl)s1)C1CCCO1` (stereo unspecified), the inhibition was 86.4% (inactive).

Turning to `O=C(CCS(=O)(=O)c1ccccc1)Nc1nc2c(s1)CCCC2`, the inhibition was 20.4% (inactive).

As to `COc1ccccc1CN1CCN(C(c2ccccc2)c2ccccc2)CC1`, the inhibition was -13% (inactive).

As for `CCOCCCN1C(=O)C2C(C(=O)Nc3ccc(OCC)cc3)C3C=CC2(O3)C1C(=O)NC1CCCCC1` (stereo unspecified), the inhibition was -6.78% (inactive).

On to `COc1ccc(CCN2C(=O)C(C)=C(C)C2=O)cc1OC`, for which the inhibition is 17.7% (inactive).

On to `CCN(CC(=O)NCc1cccs1)C(=O)c1cccc(S(=O)(=O)Nc2ccccc2OC)c1`, for which the inhibition was 25.8% (inactive).

In the case of `CCOc1ccc(C(=O)Nc2ccncc2)cc1`, the inhibition was 77.7% (inactive).

As for `COc1ccc(CN2CC(C(=O)NC3CCCCC3)CC2=O)cc1` (stereo unspecified), the inhibition is -6.86% (inactive).

`COC(=O)c1ccc(/C=N/N2C(C)CCCC2C)cc1` (stereo unspecified): the inhibition is 66.3% (active).

In the case of `CC(=O)c1ccc(N2CCN(S(=O)(=O)c3c(C)[nH]c(=O)[nH]c3=O)CC2)cc1`, the inhibition was 16.6% (inactive).

For `c1ccc(Nc2nc(-c3ccncc3)cs2)nc1`, the inhibition is 75.1% (active).

With `COCCNC(=O)C(c1ccc(C)cc1)N(C(=O)CCC(=O)Nc1ccccn1)c1cccc(C)c1` (stereo unspecified), the inhibition was 32.2% (inactive).

With `COc1cccc(NS(=O)(=O)c2ccc(-c3coc(C)n3)cc2)c1`, the inhibition was -7.18% (inactive).

Take `O=C(c1ccc(OC2CCN(C/C=C/c3ccc(F)cc3)CC2)cc1)N1CCCCC1`: the inhibition is -5.42% (inactive).

On to `COc1ccc(-c2[nH]nc(-c3ccccc3)c2-c2nc3ccccc3[nH]2)cc1`, for which the inhibition is -19.5% (inactive).

`Cc1cccc2[nH]c(CN(C)C(=O)C3CCC(=O)N(CCc4ccccc4)C3)nc12` (stereo unspecified): the inhibition was 17.9% (inactive).

With `CCOC(=O)c1cn[nH]c1NC(=S)Nc1ccccc1`, the inhibition was 57.1% (active).

With `Cc1cc(C)c(S(=O)(=O)N(C)CC(=O)NCC2CCCO2)c(C)c1` (stereo unspecified), the inhibition is -2.86% (inactive).

Regarding `O=C(Nn1cnnc1)c1cc(Cl)ccc1Cl`, the inhibition is 7.38% (inactive).

For `COc1ccc(/C=C/C(=O)Nc2ccc(C34CC5CC(CC(O)(C5)C3)C4)cc2)cc1OC`, the inhibition was 90.8% (active).

`O=C(COc1ccc([N+](=O)[O-])cc1)Nc1cccc(C(=O)Nc2ccccc2C(=O)O)c1`: the inhibition is -17.8% (inactive).

Turning to `Cc1ccc2c(c1)N(CC(=O)N1CCCC(C)C1)C(=O)CO2` (stereo unspecified), the inhibition is 2.65% (inactive).

`CCN(CC)c1ccc2oc(=O)c(C)nc2c1`: the inhibition was 22% (active).

As to `CCCOc1ccc(NC(=O)C2CCCNC2=O)cc1` (stereo unspecified), the inhibition was 25.7% (inactive).

Consider `O=C1CCN(Cc2ccccc2)CCN1[C@H](CSc1ccccc1)c1ccccc1`, for which the inhibition is 11% (inactive).

On to `O=C(c1cc(-c2ccncc2)nc2ccccc12)N1CCC2(CC1)OCCO2`, for which the inhibition is 11.7% (inactive).

For the molecule `CC(=O)C1=C(C)NC(=O)NC1c1ccc2c(c1)OCO2` (stereo unspecified), the inhibition was 2.18% (inactive).

For the molecule `Clc1c(OCCCn2ccnc2)ccc2ccccc12`, the inhibition is 17.6% (inactive).

For the molecule `COc1ccccc1CNC(=O)C1CCN(S(=O)(=O)c2ccc3c(c2)CC(C)N3C(=O)C2CC2)CC1` (stereo unspecified), the inhibition is -10.2% (inactive).

Consider `C=CCSc1nc2c(c(=O)[nH]c(=O)n2C)n1Cc1ccccc1`, for which the inhibition is -6.62% (inactive).

For `COc1ccc(-c2nn(-c3ccccc3)cc2/C=C\C(=O)Nc2ccc(C(=O)O)cc2)cc1`, the inhibition is -20.1% (inactive).

Consider `CCc1ccc(NC(=O)COC(=O)c2cccs2)cc1`, for which the inhibition is 51.4% (active).

As for `Cc1ccccc1CN1CCNC(=O)C1CC(=O)NCCC1=CCCCC1` (stereo unspecified), the inhibition was -8.04% (inactive).

On to `O=C(CSc1nnc2c(n1)[nH]c1ccccc12)NC1CCCCC1`, for which the inhibition is -11% (inactive).

For the molecule `CC(C)c1ccc(C2C(C(=O)c3ccco3)=C(O)C(=O)N2CC2CCCO2)cc1` (stereo unspecified), the inhibition is 1.66% (inactive).

For `CN(C)Cc1c(C#N)c2ccccc2n1C`, the inhibition is -25% (inactive).

As to `COc1ccc(S(=O)(=O)N2CCN(C(=S)NCC3CCCO3)CC2)cc1OC` (stereo unspecified), the inhibition is -11.6% (inactive).

On to `Cc1noc(C)c1C(=O)NCCc1ccc(S(N)(=O)=O)cc1`, for which the inhibition was 10.5% (inactive).

Consider `Cc1ccc(C)c(S(=O)(=O)N2CCCOC2CNC(=O)C(=O)NC2CCCCC2)c1` (stereo unspecified), for which the inhibition is 20.6% (inactive).

Turning to `COc1cc(NC(=O)C2CC(c3ccccc3O)=NO2)c(OC)cc1Cl` (stereo unspecified), the inhibition is -12.3% (inactive).

`COc1ccc2nc(Nc3nc4ccc(NC(C)=O)cc4s3)sc2c1`: the inhibition was 35.3% (inactive).

As for `Cc1cc(C(=O)NCCCc2ccccc2)no1`, the inhibition was 35.8% (active).

For `COc1cccc(CNC(=O)c2n[nH]c3ccccc23)c1`, the inhibition was 31.3% (active).

In the case of `COc1ccccc1N1CCN(c2ncnc3sc(C)c(-c4ccccc4)c23)CC1`, the inhibition was 54.8% (inactive).

Take `Cc1ccc(C(=O)COc2cccc(NC(=O)c3ccco3)c2)cc1`: the inhibition was 14.8% (inactive).

Turning to `N#C/C=C1\Sc2ccccc2C(=O)N1CC(=O)N1CCN(S(=O)(=O)c2ccccc2)CC1`, the inhibition was 122% (active).

For `CCN(CC)S(=O)(=O)c1ccc(NC(=O)c2cccnc2Cl)c(NC(=O)c2cccnc2Cl)c1`, the inhibition was -4.86% (inactive).

With `Cn1c(=O)n(C)c2cc(C(=O)Nc3ccc(Br)cc3)ccc21`, the inhibition was -10.4% (inactive).

As for `Cc1ccc(CNS(=O)(=O)c2ccc3c(c2)N(C)CCO3)cc1`, the inhibition was -2.13% (inactive).

`CC(C)CNC(=O)C(=O)NCC(c1ccc2c(c1)OCO2)N1CCOCC1` (stereo unspecified): the inhibition was -7.49% (inactive).

Consider `Cc1nc(-c2ccc(Cl)cc2)sc1C(=O)CBr`, for which the inhibition is 52.5% (active).

With `O=C(NCc1ccncc1)C1CCN(C(=O)c2cccc(Cl)c2)CC1`, the inhibition is 4.24% (inactive).

For the molecule `C=CCOc1nc2c(c(=O)n(C)c(=O)n2C)n1Cc1ccc(Cl)cc1Cl`, the inhibition was -1.49% (inactive).

With `COc1ccccc1N1CCN(C(=O)CCS(=O)(=O)c2ccc3c(c2)NC(=O)C(C)S3)CC1` (stereo unspecified), the inhibition was -1.86% (inactive).

Take `CCOc1ncccc1C(=O)OCc1cn2cc(Cl)ccc2n1`: the inhibition is 18.7% (inactive).

Consider `Cc1cc(-n2nc(C)cc2C)n2nc(C)c(-c3ccccc3)c2n1`, for which the inhibition is -5.33% (inactive).

On to `O=C(O)C1CC=CC2CCN(C3CCCCC3)C(=O)C21` (stereo unspecified), for which the inhibition was -9.66% (inactive).

Consider `Cn1c(=O)c2ccccc2n(CC(=O)Nc2ccc3c(c2)OCCO3)c1=O`, for which the inhibition was -7.05% (inactive).

`COc1ccc(S(=O)(=O)N2CCC(C(=O)NCCC(=O)NCc3cccc(OC)c3)CC2)cc1`: the inhibition was -13% (inactive).

Turning to `Cc1cccc(C(=O)Nc2ccc(C(=O)/C=C/c3cccs3)cc2)c1`, the inhibition was 99.7% (active).

`CC1(C)CC(=O)C2=C(C1)Nc1cc(C(=O)c3ccccc3)ccc1NC2c1ccccn1` (stereo unspecified): the inhibition was -5.56% (inactive).

As for `COc1ccc(-c2csc(NC(=O)c3ccc(N4C(=O)CCC4=O)cc3)n2)cc1OC`, the inhibition is -16.4% (inactive).

With `CC(=O)c1sc(NC(=O)c2ccc(C)cc2)nc1C`, the inhibition was 107% (active).

In the case of `CCCCCCOc1ccc(OC(=O)c2cccnc2)cc1`, the inhibition is 37.9% (inactive).

`C#CC(C)(C)NC(=O)c1cnc(-c2ccccc2)nc1-c1ccccc1`: the inhibition is -5.15% (inactive).

`Cc1cccc(CS(=O)(=O)c2ncc(Cl)c(C(=O)Nc3ccc(F)cc3)n2)c1`: the inhibition was 53.3% (active).

In the case of `O=C(CSc1nc2ccc([N+](=O)[O-])cc2[nH]1)c1ccc(Cl)cc1`, the inhibition is -3.36% (inactive).

As to `CC(NCC(=O)Nc1cc(Cl)cc(Cl)c1)c1ccccc1` (stereo unspecified), the inhibition was -4.69% (inactive).

With `COc1ccc(Nc2oc(-c3ccccc3Cl)nc2C#N)cc1`, the inhibition is 20.6% (inactive).

As to `COc1ccccc1N1CC(C(=O)Nc2nnc(SCC(=O)NCC3CCCO3)s2)CC1=O` (stereo unspecified), the inhibition is -8.54% (inactive).

For the molecule `Cc1ccccc1C(CC(=O)c1cccs1)C(C#N)C#N` (stereo unspecified), the inhibition is 60.4% (active).
